# Screens (PubChem BioAssay)
# Only some compounds are listed: those with a hit (about 3% of all), similar ones and a draw of the others.
# Mcl1 Noxa PPI = disrupts binding of human Mcl-1 to Noxa peptide. TR-FRET Mcl-1/Noxa peptide binding, 2 h. Q07820. actives 1.5% (n = 220,000). inhibition, % at 21.7 µM;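 active means compounds that cut the protein-peptide binding signal by more than 50% relative to plate controls in a single-dose test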;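 further: His-tagged Mcl-1 with rhodamine Noxa BH3 peptide and terbium anti-His antibody; 0% = Mcl-1 plus Noxa peptide wells and 100% = peptide-only wells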
# Target sequence (Q07820 whole entry, looked up): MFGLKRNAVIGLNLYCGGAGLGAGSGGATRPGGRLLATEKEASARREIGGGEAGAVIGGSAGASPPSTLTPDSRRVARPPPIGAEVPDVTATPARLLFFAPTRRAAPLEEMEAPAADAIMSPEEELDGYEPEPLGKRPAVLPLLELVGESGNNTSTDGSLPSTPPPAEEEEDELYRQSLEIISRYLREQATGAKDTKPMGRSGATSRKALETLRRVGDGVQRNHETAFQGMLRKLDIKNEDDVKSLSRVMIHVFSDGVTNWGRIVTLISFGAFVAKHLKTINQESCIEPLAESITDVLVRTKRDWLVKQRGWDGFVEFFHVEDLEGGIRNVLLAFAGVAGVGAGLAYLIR
# Bim-Mcl-1 = human Bim-Mcl-1 interaction inhibition. Bead-based flow cytometry, Bim peptide-Mcl-1 binding. inhibition, % at 10 µM. actives 0.1% (n = 190,000). AID 1009; in the data active means inhibition above about 40%;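 further: 0% = no compound tracer wells and 100% = peptide blocker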
# 14-3-3 Bad inh = disrupts binding of bovine 14-3-3 zeta to phospho-Bad peptide; actives 0.71% (n = 220,000); TR-FRET 14-3-3zeta/Dy647-pBad peptide displacement, 1 h; inhibition, % at 21.7 µM; AID 781;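 active means inhibition above about 70%, limit read from the data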;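 further: 0% = full 14-3-3 plus peptide FRET controls and 100% = background without 14-3-3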
# Target sequence (P63103 whole entry, looked up): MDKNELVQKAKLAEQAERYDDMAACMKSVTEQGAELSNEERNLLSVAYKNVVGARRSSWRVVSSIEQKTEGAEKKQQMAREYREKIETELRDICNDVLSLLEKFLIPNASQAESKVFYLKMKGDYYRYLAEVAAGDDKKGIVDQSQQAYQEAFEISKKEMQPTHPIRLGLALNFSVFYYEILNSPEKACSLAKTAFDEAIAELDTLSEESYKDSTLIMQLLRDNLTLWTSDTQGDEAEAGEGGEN
# Arbovirus anti = antivirals against arbovirus infection; arbovirus infection cell-based antiviral screen; inhibition, % at 10 µM; actives 0.37% (n = 200,000); AID 1251; in the data active means inhibition above about 30%
# Mcl1-Bid inh = disrupts binding of human Mcl-1 to Bid peptide | TR-FRET Mcl-1/Bid-Dy647 peptide binding, 1536-well | AID 1021 | Q07820 | actives 0.97% (n = 220,000) | inhibition, % at 21.7 µM;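 active means compounds that cut the binding signal by more than half at the single screening dose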;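 further: His-tagged Mcl-1 with europium anti-His antibody binding Bid BH3 peptide; 0% = Mcl-1 plus peptide wells and 100% = peptide-only wells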
# * marks the source's active call; other numbers are inactive results; . = not tested or not shown; + = active, no number; [ ] = remark or other dose.
SMILES,Mcl1 Noxa PPI,Bim-Mcl-1,14-3-3 Bad inh,Arbovirus anti,Mcl1-Bid inh
O=C(N[C@@H](Cc1ccccc1)C(=O)O)c1ccncc1,25.3,-1.0,7.1,1.9,94.4*
Cc1cccc(N2CCN(C(=O)Cn3c(=O)[nH]c4ccsc4c3=O)CC2C)c1 (centres undefined),8.0,0.0,-12.9,0.4,-8.8
COc1cc(/C=C/C(=O)Nc2ccc(C)cc2)cc(OC)c1OC,3.1,0.0,-6.2,10.8,-12.3
CCc1ccc(-c2ccc(SCC(=O)NCC3CCCO3)nn2)cc1 (centres undefined),13.9,0.0,-1.9,-2.0,6.3
CC(C)(C)c1ccc(CN2N=Nc3ccccc3S2(=O)=O)cc1,77.4*,-3.0,8.9,-35.7,19.9
Clc1ccccc1CN1CCc2sccc2C1,15.8,-3.0,-0.7,7.5,88.3*
Cc1cccc(NC(=O)CSc2nc(N)cc(N)n2)c1,25.9,7.0,-8.4,-1.3,-4.7
COc1ccccc1NC(=O)CCSc1nc(C)cc(C)n1,18.6,-5.0,-0.8,-5.9,-1.6
COC(=O)c1ccc(C(=O)OC)c(NC(=O)CSc2cccc[n+]2[O-])c1,10.8,1.0,-3.7,4.7,-76.7
O=C1CCCC(O)=C1N=Nc1ccc(C(=O)O)cc1,54.0*,.,51.2,.,-47.8
CCOC(=O)c1ccc(NC(=S)N2CCSC2c2c(F)cc(F)cc2F)cc1 (centres undefined),10.3,-10.0,4.8,40.6*,-15.9
Cc1cccc(-n2c(=O)c3c4c(sc3n3c(=S)[nH]nc23)CCC4)c1,9.0,7.0,-3.8,33.9*,-48.5
O=[N+]([O-])c1cccc(/C=C/c2nc(C=Nc3ccc4ccccc4c3)c(O)o2)c1,81.4*,2.0,61.1,-18.8,65.5*
N#Cc1c(Nc2cccc(F)c2)sc2c(O)cc(=O)[nH]c12,54.3*,3.0,-0.1,4.2,-135.7
N/C(=N\O)C1COc2ccccc2O1 (centres undefined),3.9,-2.0,83.8*,-1.5,27.4
CCOC(=O)c1c(NC(=O)CSc2ncnc3ccccc23)sc(C)c1C,19.6,0.0,17.1,-1.8,59.2*
Cc1noc(NS(=O)(=O)c2ccc(N/C=C\C(=O)c3ccc(Br)cc3)cc2)c1C,38.7,0.0,2.9,21.9,-18.7
N#Cc1cccc(NC(=O)CSc2ccc3c4c(cccc24)C(=O)c2ccccc2-3)c1,22.0,-1.0,51.6,-20.4,73.8*
Cc1cc(C(=O)N/N=C/c2cccnc2)cs1,16.4,-3.0,7.9,-5.2,0.5
COc1ccc2c(c1)c1nc3ccccc3nc1n2Cc1ccc(OC)c(OC)c1,-10.8,-3.0,15.6,33.0*,5.9
CSc1nc(NCCOCCO)c2sc3nc(-c4ccco4)c4c(c3c2n1)CCC4,95.8*,9.0,30.2,2.4,18.9
COc1ccc(N2C(C)=CS/C2=C(/C#N)c2nnc(N3CCOCC3)n2-c2ccccc2)cc1,25.2,-2.0,83.8*,-0.1,16.4
Cc1noc(NS(=O)(=O)c2ccc(N3Cc4ccccc4C3=O)cc2)c1C,14.2,-1.0,+[fluorescence artefact?],6.1,-29.3
O=C(COc1ccccc1C(=O)N/N=C\c1ccc(O)c(O)c1)N/N=C/c1ccc(O)c(O)c1,99.8*,12.0,-5.7,-8.1,-40.3
Cc1cccc(C)c1N1C(=O)[C@@H]2C(c3ccccc3Cl)=NO[C@@H]2C1=O,-7.8,.,-3.1,.,-12.0
SMILES,Mcl1 Noxa PPI,Bim-Mcl-1,14-3-3 Bad inh,Arbovirus anti,Mcl1-Bid inh
NC(N)=N/N=C/c1ccc(Cl)cc1Cl,-2.1,.,0.0,.,50.8*
O=C(Nc1ccccc1SCC1CSc2nc3ccccc3c(=O)n21)c1ccccc1 (centres undefined),-10.5,0.0,3.3,3.9,-9.9
COc1ccc(Cl)cc1C(Nc1cccnc1)c1ccc2cccnc2c1O (centres undefined),46.5,0.0,28.1,-25.5,96.6*
Cc1ccc(/C(O)=C2/C(=O)C(=O)OC2c2ccc(Cl)cc2)cc1 (centres undefined),15.1,0.0,61.2,6.8,-17.4
CCC(=O)NC(=S)Nc1ccc(NC(=O)c2cc3ccccc3o2)c(OC)c1,30.9,-2.0,51.5,3.1,63.5*
CCN(CC)S(=O)(=O)c1cccc(C(=O)N/N=C/c2ccc(O)c(O)c2O)c1,94.5*,44.0*,-10.2,-4.8,-81.2
O=C(N/N=C/C(Br)=C/c1ccccc1)c1cnccn1,16.4,.,3.6,.,-5.3
Cc1ccnc(NS(=O)(=O)c2cnc(Cl)c(Br)c2)c1,-12.7,-5.0,6.0,0.4,-9.9
COC(=O)c1ccccc1S(=O)c1snnc1C (centres undefined),-0.7,0.0,-13.1,0.2,-2.7
CCOC(=O)C1=C(CP(=O)(c2ccccc2)c2ccccc2)NC(=O)NC1c1ccc(Cl)cc1 (centres undefined),-2.7,-3.0,2.2,1.1,7.3
O=[N+]([O-])c1cccc(-c2nnc(-c3ccc4c(c3)OCO4)o2)c1,62.2*,1.0,43.3,3.6,60.1*
NC(=O)Cc1ccc(Nc2nnc(-c3ccc(O)cc3)c3ccccc23)cc1,30.7,-6.0,5.8,-0.4,-4.4
O=C(/C=C\c1ccco1)Nc1cc([N+](=O)[O-])ccc1F,-0.9,-4.0,-6.3,-12.5,-19.1
O=C(Nc1nnc(SCc2ccc(F)cc2)s1)c1ccccn1,-49.6,-1.0,-14.1,-23.6,-46.4
CC(=O)Nc1ccc(-c2nc3c(C)cccc3[nH]2)cc1,12.6,0.0,72.3*,7.7,11.7
CCOC(=O)C(C(=O)OCC)c1cc(Br)c2noc3c2c1C(=O)c1ccccc1-3,57.0*,42.0*,-9.6,-28.4,-14.3
CN(CCO)S(=O)(=O)c1ccc2c(c1)C(=NO)c1cc(S(=O)(=O)N(C)CCO)ccc1-2,39.3,5.0,-8.0,-1.4,83.1*
CNCc1ccccc1Sc1cccc(O)c1,13.1,-4.0,4.9,7.2,-27.5
O=P(COCCOCCOCP(=O)(c1ccccc1)c1ccccc1)(c1ccccc1)c1ccccc1,6.8,-1.0,-5.0,1.2,-10.6
CCN(CC)c1ccc(/C=N/Nc2ccccc2)c(O)c1,56.6*,0.0,-9.6,-28.4,-123.4
O=c1oc(/C=C/c2ccco2)nc2sc3c(c12)CCC3,-6.2,0.0,-3.5,63.4*,-48.3
CCCn1c(SCC(=O)Nc2cc(S(=O)(=O)N(C)C)ccc2OC)n[nH]c1=O,-3.9,-2.0,-6.1,7.3,-43.8
c1csc(Cc2nn3c(-c4n[nH]c5c4CCC5)nnc3s2)c1,54.0*,2.0,0.2,0.6,-16.6
NNc1cc([N+](=O)[O-])cc2c1C(=O)N(Cc1ccccc1)S2=O (centres undefined),58.1*,-5.0,0.8,1.9,-55.2
O=[N+]([O-])c1cccc(-c2nnc(-c3ccccc3)o2)c1,-5.9,1.0,3.6,-7.3,-22.4
c1coc(C2Nc3cccc4cccc(c34)N2)c1,76.4*,15.0,-14.5,-2.6,-20.8
COc1cc(NC(=O)c2ccc3c(=O)n(Cc4ccco4)c(=S)[nH]c3c2)cc(OC)c1OC,42.6,-2.0,34.8,-3.9,51.7*
